Sampled rows, rich in hits. Any-hit rate of the full collection: about 17%.
TGFb inhibitor: qHTS for Inhibitors of TGF-b | HepG2 CAGA-GFP TGF-b/SMAD3 reporter, GFP fluorescence, 18 h; TGF-beta stimulated, 500 pg/mL final | Potency, µM (series often up to 46.1 µM), inactives show at the top dose activity, negative = inhibition, most hits filed as inhibitors | 410,000 tested, 1.2% active; note: % is set by controls: 0 for no effect and ±100 for the full control effect; nearly all actives have a fitted effect of over 65% in size
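TGF-beta reporter screen: HEPG2 CAGA-GFP, 1% FBS, 500 pg/mL TGF-beta final, 18 h; per-cell GFP summed per well; curves fitted and categorized by class.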
HT1080 IDH1KD tx: qHTS for induction of synthetic lethality in tumor cells producing 2HG: qHTS for the HT-1080-IDH1KD cell line; 360,000 tested, 2% active; Potency, µM (doses to about 46.1 µM), without a hit: top-dose activity, negative = toxicity, usual class: cytotoxic; HT-1080 IDH1 knockdown viability, ATP luminescence, 48 h;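 note: 0% = DMSO wells and -100% = cell-free medium wells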
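HT-1080-IDH1KD cells (IDH1 knocked down), 750/well in RPMI with 5% FBS, treated with compound 48 h at 37 degrees C. Viability by CellTiter-Glo luminescence, normalised to DMSO and no-cell wells; concentration-response curves classed.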
HepG2 viability: qHTS for Inhibitors of TGF-b: Cytotox Counterscreen | HepG2 CAGA-GFP viability, ATP luminescence, 18 h | Potency, µM (highest dose often 46.1 µM), inactives show at the highest dose activity change, negative = cytotoxicity, hits mostly cytotoxic | AID 588856, 2011 | 410,000 tested, 0.76% active
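CellTiter-Glo luminescence gave cytotoxicity after 18 hours at 37 degrees C. The cells were HepG2 CAGA-GFP in 1% FBS DMEM, stimulated with 500 pg/mL TGF-beta after compound addition. %Activity was normalised to no-cell wells (complete cell-killing) and DMSO (no toxicity), and curves were fitted and classified.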
HT1080NT lethal: qHTS for induction of synthetic lethality in tumor cells producing 2HG: qHTS for the HT-1080-NT fibrosarcoma cell line. HT-1080-NT fibrosarcoma viability, CellTiter-Glo ATP luminescence, 48 h. Potency, µM (doses to about 46.1 µM), without a hit: top-dose activity, negative = less viability, hits mostly cytotoxic. 360,000 tested, 1.6% active;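 note: NT is the 2HG producing partner of a matched IDH1 knockdown line; 0% = DMSO-treated cells and -100% = media-only wells without cells; nearly all actives have a fitted effect of over 55% in size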
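Fibrosarcoma NT cells, 750 per well in 5% FBS RPMI, were exposed to compound for 48 hours. Viability: CellTiter-Glo luminescence.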
DT40 TDP1 CPT: qHTS for Inhibitors of human tyrosyl-DNA phosphodiesterase 1 (TDP1): qHTS in cells in presence of CPT; chicken DT40 Tdp1-/-;hTDP1 cells + 20 nM CPT, ATP luminescence, 48 h; Potency, µM (highest dose often 46.2 µM), without a hit: at the highest dose activity change, negative = growth inhibition, most hits filed as inhibitors; AID 686979, 2013; 420,000 tested, 12% active; note: % is set by controls: 0 for no effect and ±100 for the full control effect; nearly all actives have a fitted effect of over 55% in size
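Chicken DT40 Tdp1-/- cells complemented with human TDP1, 400 cells/well, exposed to compounds plus 20 nM camptothecin for at least 48 h at 37 C; viability read as ATP content by CellTiter-Glo luminescence.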
TDP1 cell noCPT: qHTS for Inhibitors of human tyrosyl-DNA phosphodiesterase 1 (TDP1): qHTS in cells in absence of CPT | Potency, µM (titrated, usually from 46.2 µM), without a hit: top-dose activity change, negative = growth inhibition, most hits filed as inhibitors | DT40 Tdp1-/- hTDP1 cells, no CPT, ATP luminescence, 48 h | 420,000 tested, 15% active | AID 686978, 2013; note: % is set by controls: 0 for no effect and ±100 for the full control effect; nearly all actives have a fitted effect of over 55% in size
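Growth of hTDP1-complemented DT40 Tdp1-knockout cells is measured by ATP luminescence after at least 48 hr compound exposure at 37 °C, with DMSO substituting for the 20 nM CPT used in the parallel screen.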
Starred values were filed as active, the others as inactive; ! = not confirmed by another sample; [ ] = dose if it differs, or a comment. Calls come from the whole dose curve; as a rule, active = well fitted curve in the direction sought with a large enough effect; inconclusive = small, poorly fitted or top-dose-only effect, or another doubt; inactive = no such curve, though single readings can be large; an effect the other way counts as inactive or inconclusive. Potency is the fitted concentration of half-maximal effect.

Results for Cc1ccc(C(=O)O/N=C\c2ccc(N3CCCCC3)c([N+](=O)[O-])c2)cc1 ?
TGFb inhibitor: 26%; HT1080 IDH1KD tx: 1%; HepG2 viability: -3%; HT1080NT lethal: -14%; DT40 TDP1 CPT: inconclusive; TDP1 cell noCPT: 13µM*

Results for CCOC(=O)Cc1c(-c2cccc(Br)c2)nc2c3ccccc3ccn12 ?
HT1080 IDH1KD tx: -25%; HT1080NT lethal: -29%; DT40 TDP1 CPT: inconclusive; TDP1 cell noCPT: 18µM*

Results for O=C(NN=C(c1ccccc1)c1ccccn1)c1ccccc1 ?
TGFb inhibitor: inconclusive; HT1080 IDH1KD tx: inconclusive; HepG2 viability: -19%; HT1080NT lethal: -20%; DT40 TDP1 CPT: 1µM*; TDP1 cell noCPT: 0.92µM*

What do the screens show for `COc1ccccc1OCCn1c(CCNC(=O)C2CCCCC2)nc2ccccc21`?
TGFb inhibitor: 2%; HepG2 viability: 3%; DT40 TDP1 CPT: inconclusive; TDP1 cell noCPT: inconclusive

How did Cc1ccc(C(=O)c2c(C)oc3c2C(=O)C(=O)c2ccccc2-3)cc1 do in these assays?
TGFb inhibitor: inconclusive; HT1080 IDH1KD tx: inconclusive; HepG2 viability: -62%; HT1080NT lethal: inconclusive; DT40 TDP1 CPT: 2.1µM*; TDP1 cell noCPT: 2.6µM*

Results for Cc1cc(C(=O)N2CCC2(C)C(=O)NS(=O)(=O)c2ccccc2Cl)nn1C (configuration not stated) ?
TGFb inhibitor: 27%; HT1080 IDH1KD tx: 20%; HepG2 viability: 1%; HT1080NT lethal: 13%; DT40 TDP1 CPT: -13%; TDP1 cell noCPT: -8%

What do the screens show for `CCOc1cccc(C(=O)Nc2ccccc2N2CCN(C(=O)C(C)C)CC2)c1`?
TGFb inhibitor: 13%; HT1080 IDH1KD tx: -2%; HepG2 viability: 6%; HT1080NT lethal: 8%; DT40 TDP1 CPT: inconclusive; TDP1 cell noCPT: inconclusive

What do the screens show for `CC(=O)C1=C(O)C(=O)N(Cc2ccccc2)C1c1ccc(Cl)cc1` (configuration not stated)?
TGFb inhibitor: 1%; HT1080 IDH1KD tx: -7%; HepG2 viability: 0%; HT1080NT lethal: -1%; DT40 TDP1 CPT: 25%; TDP1 cell noCPT: -9%

Results for COc1ccc(N2C(=O)CC(Sc3n[nH]c(-c4ccccc4)n3)C2=O)cc1 (configuration not stated) ?
TGFb inhibitor: 0%; HT1080 IDH1KD tx: 10%; HepG2 viability: 18%; HT1080NT lethal: 7%; DT40 TDP1 CPT: 0.46µM*; TDP1 cell noCPT: 1.2µM*

Results for COc1ccc(CNc2cccnc2Cl)cc1 ?
HT1080 IDH1KD tx: 6%; HT1080NT lethal: 1%; DT40 TDP1 CPT: 2%; TDP1 cell noCPT: -35%

Results for CCCCN1C(Nc2ccccc2)=NC[C@@H]1CC(C)C ?
TGFb inhibitor: -10%; HT1080 IDH1KD tx: 1%; HepG2 viability: 1%; HT1080NT lethal: -1%; DT40 TDP1 CPT: inconclusive; TDP1 cell noCPT: inconclusive

What do the screens show for `CCOc1ccc(CCNC(=O)CCc2c(C)nc3ncnn3c2C)cc1OCC`?
TGFb inhibitor: 5%; HT1080 IDH1KD tx: 7%; HepG2 viability: 1%; HT1080NT lethal: 3%; DT40 TDP1 CPT: -23%; TDP1 cell noCPT: 2%

What do the screens show for `CN1CCN(Cc2nc3ccccc3c(=O)n2Cc2nc(-c3ccccc3F)cs2)CC1`?
TGFb inhibitor: -24%; HT1080 IDH1KD tx: -24%; HepG2 viability: -36%; HT1080NT lethal: -13%; DT40 TDP1 CPT: 16µM*; TDP1 cell noCPT: 10µM*

How did CCOC(=O)[C@@H](C)NS(=O)(=O)N(Cc1ccccc1)[C@H](C(=O)OC)C(C)C do in these assays?
TGFb inhibitor: inconclusive; HT1080 IDH1KD tx: 5%; HepG2 viability: -17%; HT1080NT lethal: 11%; DT40 TDP1 CPT: inconclusive; TDP1 cell noCPT: inconclusive

How did COc1ccc(N=C2SCC(=O)N2CCc2ccc(OC)c(OC)c2)cc1 do in these assays?
TGFb inhibitor: -27%; HT1080 IDH1KD tx: 2%; HepG2 viability: -41%; HT1080NT lethal: -1%; DT40 TDP1 CPT: inconclusive; TDP1 cell noCPT: 26µM*

Results for Cc1ccc(C(=O)N(c2ccccc2)C2CC(C)N(C(=O)c3ccco3)c3ccccc32)cc1 (configuration not stated) ?
TGFb inhibitor: -24%; HT1080 IDH1KD tx: inconclusive; HepG2 viability: -5%; HT1080NT lethal: inconclusive; DT40 TDP1 CPT: 7.3µM*; TDP1 cell noCPT: 4.6µM*

Results for Nc1cccc(-c2cn3ccsc3n2)c1 ?
TGFb inhibitor: -17%; HepG2 viability: -22%; DT40 TDP1 CPT: 5%; TDP1 cell noCPT: -13%

Results for C=C1C=C(C)n2ncc(C(=O)N(CCc3ccccc3)Cc3ccccc3)c2N1 ?
TGFb inhibitor: inconclusive; HepG2 viability: -51%; DT40 TDP1 CPT: inconclusive; TDP1 cell noCPT: inconclusive

How did COCCNC(=O)C(=O)NCC(c1ccc2c(c1)OCO2)N1CCN(c2ccc(F)cc2)CC1 (configuration not stated) do in these assays?
TGFb inhibitor: 1%; HT1080 IDH1KD tx: 2%; HepG2 viability: -2%; HT1080NT lethal: 7%; DT40 TDP1 CPT: -27%; TDP1 cell noCPT: 1%

What do the screens show for `Cc1noc(C)c1C(=O)Nc1nc(-c2ccc([N+](=O)[O-])cc2)cs1`?
TGFb inhibitor: inconclusive; HT1080 IDH1KD tx: -15%; HepG2 viability: -3%; HT1080NT lethal: -19%; DT40 TDP1 CPT: inconclusive; TDP1 cell noCPT: inconclusive

What do the screens show for `Cc1oc2ncn(CC(C)C)c(=O)c2c1C(=O)N(CCN(C)C)Cc1ccccc1`?
TGFb inhibitor: 0%; HepG2 viability: 7%; DT40 TDP1 CPT: -22%; TDP1 cell noCPT: -9%

What do the screens show for `CC(C)OC(=O)c1ccc2ccc(-c3ccccc3)nc2c1`?
TGFb inhibitor: -12%; HT1080 IDH1KD tx: -16%; HepG2 viability: -25%; HT1080NT lethal: -8%; DT40 TDP1 CPT: inconclusive; TDP1 cell noCPT: 16µM*
